VP16 counter: VP16 counterscreen qHTS for inhibitors of ROR gamma transcriptional activity. Drosophila S2 Gal4-VP16 UAS-luciferase, luminescence, 20 h. AID 2546, 2010. 310,000 compounds, 3.5% hits. Potency, µM (series often up to 53.6 µM), hits mostly inhibitors;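 note: Gal4-VP16 expression switched on by copper sulfate through the metallothionein promoter; nearly all actives have a fitted effect of over 50% in size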
Six1-Eya2 blk: qHTS Assay for Inhibitors of the Six1/Eya2 Interaction; Homeobox protein SIX1 (Homo sapiens) + Protein phosphatase EYA2 (Homo sapiens), …; 360,000 compounds, 0.56% hits; activity change, % (test concentration not listed); AID 651725, 2012; AlphaScreen GST-Six1/His-Eya2 binding, biochemical; hits give low values; in the data active = activity change below about -65%; inconclusive = mostly about -30% to -63%
Target sequence (O00167 whole entry, looked up): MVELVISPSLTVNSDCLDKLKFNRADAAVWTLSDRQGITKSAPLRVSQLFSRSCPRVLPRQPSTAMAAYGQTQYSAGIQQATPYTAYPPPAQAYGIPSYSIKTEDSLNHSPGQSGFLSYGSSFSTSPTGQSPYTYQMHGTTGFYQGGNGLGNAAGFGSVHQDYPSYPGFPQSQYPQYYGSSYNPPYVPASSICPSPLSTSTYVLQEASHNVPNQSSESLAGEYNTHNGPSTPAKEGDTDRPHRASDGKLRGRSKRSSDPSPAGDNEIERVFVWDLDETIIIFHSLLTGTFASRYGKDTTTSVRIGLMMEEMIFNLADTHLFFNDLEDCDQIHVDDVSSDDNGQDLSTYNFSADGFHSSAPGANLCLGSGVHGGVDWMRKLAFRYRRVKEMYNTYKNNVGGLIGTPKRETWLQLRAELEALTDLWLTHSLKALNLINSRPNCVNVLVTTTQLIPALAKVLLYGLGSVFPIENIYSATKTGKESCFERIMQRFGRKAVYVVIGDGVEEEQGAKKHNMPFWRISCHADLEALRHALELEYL
Target sequence (Q15475 whole entry, looked up): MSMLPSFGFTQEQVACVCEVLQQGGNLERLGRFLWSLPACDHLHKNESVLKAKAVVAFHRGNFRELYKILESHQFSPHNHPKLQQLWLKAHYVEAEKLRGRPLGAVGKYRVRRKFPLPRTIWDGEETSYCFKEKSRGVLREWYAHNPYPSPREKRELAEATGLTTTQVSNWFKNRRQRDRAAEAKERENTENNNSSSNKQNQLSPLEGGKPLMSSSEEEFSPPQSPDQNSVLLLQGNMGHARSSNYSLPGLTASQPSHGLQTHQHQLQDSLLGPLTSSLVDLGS
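Six1/Eya2 binding was read as AlphaScreen signal after compounds were pinned into GST-Six1 plus His-tagged Eya2 (5X stock 250/500 nM) in pH 8.0 Tris/NaCl/TCEP buffer, beads added, then incubated 1 h, 37 C, dark.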
RORg inh: qHTS for inhibitors of ROR gamma transcriptional activity; Nuclear receptor ROR-gamma (Mus musculus), P51450; Drosophila S2 Gal4-RORgamma UAS-luciferase reporter, 20 h; Potency, µM (top dose mostly 53.6 µM), most hits filed as inhibitors; 310,000 compounds, 5.4% hits; note: nearly all actives have a fitted effect of over 60% in size
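In this cell-based reporter format, copper sulfate (700 uM final) drives Gal4–ROR gamma fusion expression from a metallothionein promoter in Drosophila Schneider cells; compounds preincubated 1 hr, reporter read after 20 hr at ambient temperature.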
PKM2 activator: qHTS Assay for Activators of Human Muscle isoform 2 Pyruvate Kinase; purified PKM2, Kinase-Glo ATP luminescence, activation; response scale: 0% is enzyme alone, no compound; 260,000 compounds, 0.34% hits; Potency, µM (titrated, usually from 57.5 µM), actives largely listed as activators; Pyruvate kinase PKM (Homo sapiens), P14618; note: nearly all actives have a fitted effect of over 55% in size
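Purified hPK-M2 (>95%) run at intermediate activity with 0.1 mM ADP and 0.5 mM PEP in 50 mM imidazole pH 7.2, KCl, MgCl2; 1 h room temperature. ATP formed read by Kinase-Glo luminescence; normalized to uninhibited and no-enzyme controls.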
CtBP-E1A blk: qHTS Assay for Inhibitors of the CtBP/E1A Interaction; 340,000 compounds, 0.49% hits; activity change, % (test concentration not listed); AlphaScreen GST-E1A/His-CtBP binding, 1536-well; hits give low values; in the data active = activity change below about -65%; inconclusive = mostly about -30% to -63%
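In 5 uL wells, 23 nL compound meets equimolar GST-E1A and His-CtBP (5X stock 125 nM each) for 2 h, 37 °C. Beads (5X, 50 ug/mL) then 1 h, 37 °C, dark.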
Each line names hits and unclear results; the compound was inactive in the other large screens. An excerpt weighted towards active compounds, which were near 5.6% of everything screened. Unless noted, calls come from the whole dose curve; as a rule, active = well fitted curve in the direction sought with a large enough effect; inconclusive = small, poorly fitted or top-dose-only effect, or another doubt; inactive = no such curve, though single readings can be large; an effect the other way counts as inactive or inconclusive.

CCc1ccc(NC(=O)CSc2nc3nc(C)cc(C)n3n2)cc1	VP16 counter 1.1µM (no result: PKM2 activator)
Cc1cc(-c2n[nH]c(=S)o2)c(C)n1-c1ccccc1	VP16 counter inconclusive, RORg inh 13µM
Cc1[nH]n(-c2ccccc2)c(=O)c1Sc1ccc(Cl)cc1	none
COc1ccc(C(=O)NC(=S)Nc2nnn(C)n2)cc1	RORg inh 5.62µM
CCCCCC(=O)NNC1=NCC(Cc2ccccc2)S1 (stereo unspecified)	VP16 counter inconclusive, RORg inh 1.4µM
O=C(CCN1CCOCC1)N/N=C/c1cc([N+](=O)[O-])ccc1OC(F)F	none
CN1/C(=C\C=Nc2ccc3ccccc3c2)C(C)(C)c2ccccc21	VP16 counter 4.5µM, RORg inh 3.2µM (no result: Six1-Eya2 blk, CtBP-E1A blk)
O=C(c1cccc(F)c1)N(Cc1nc2ccccc2c(=O)[nH]1)C1CCCC1	VP16 counter inconclusive, RORg inh 6.3µM (no result: CtBP-E1A blk)
C[C@@H](NC(=O)[C@@H]1CCCN1C(=O)[C@@H]1CCCN1C(=O)c1ccc(Cl)cc1)c1ccccc1	none (no result: VP16 counter, RORg inh, PKM2 activator)
Cc1nc(C)c(-c2csc(NCc3ccco3)n2)s1	none
O=C(Nc1ccc(Cl)cc1)N1N=CCC1c1ccccc1 (stereo unspecified)	VP16 counter inconclusive
O=C(CCCn1c(=S)[nH]c2cc3c(cc2c1=O)OCO3)N1CCN(c2ccc(F)cc2)CC1	VP16 counter inconclusive, RORg inh 7.9µM
COc1ccc(NC(=O)C2CC2(Cl)Cl)cc1S(=O)(=O)N1CCCCC1 (stereo unspecified)	none (no result: VP16 counter, RORg inh, PKM2 activator)
S=c1[nH]nc(-c2cccc(Cl)c2)n1/N=C/c1ccco1	VP16 counter inconclusive, RORg inh inconclusive
COc1cccc(C(C(=O)NC2CCCC2)N(Cc2cccnc2)C(=O)Cc2cccs2)c1 (stereo unspecified)	none
CC(C)(C)C(=O)Nc1ccc(C(=O)Nc2cccc(Oc3ccc(C(=O)O)c(C(=O)O)c3)c2)cc1	VP16 counter 11µM, RORg inh inconclusive (no result: CtBP-E1A blk)
CC(=O)Nc1ccc(OCC(=O)N2CCC(Cc3ccccc3)CC2)cc1	none
C=C(CCC(=O)c1ccccc1)C(=O)c1ccccc1	VP16 counter 11.2µM, RORg inh 12.6µM
CCOC(=O)CCN1C(=O)[C@@H]2[C@H]3C(=CC[C@H]2C1=O)C(=O)[C@H]1O[C@H]1[C@H]3O	RORg inh 2.24µM (no result: Six1-Eya2 blk, PKM2 activator, CtBP-E1A blk)
O=C(CSC(=S)N1CCOCC1)Nc1nc(-c2ccccc2)c(-c2ccccc2)o1	VP16 counter inconclusive, RORg inh 11.2µM
CC(/C=C/c1ccc(N(C)C)cc1)=N/N=C1/NC(=O)CC(C(=O)Nc2ccc(Cl)cc2)S1 (stereo unspecified)	VP16 counter 8.9µM, Six1-Eya2 blk inconclusive, RORg inh 2.5µM, CtBP-E1A blk inconclusive
Cc1ccc2ncccc2c1NC(=S)NC(=O)c1ccccc1	RORg inh 8.9µM
O=C(Nc1ccc(N=Nc2ccccc2)c(NC(=O)C2CCCO2)c1)C1CCCO1 (stereo unspecified)	Six1-Eya2 blk inconclusive
O=C(Nc1nccs1)c1ccccc1[N+](=O)[O-]	none
COC(=O)c1sccc1N/N=C/c1ccc(OC)c(OC)c1OC	RORg inh inconclusive
S=C(Nc1ccc(Cl)c(Cl)c1)N1CCN(c2ccccn2)CC1	none
OC(c1ccc(F)cc1)c1nc(-c2cccs2)cs1 (stereo unspecified)	none (no result: VP16 counter, RORg inh, PKM2 activator)
CC(C)(C)c1ccc(C(=O)N2CCC(=O)N(C(COCc3ccccc3)Cc3ccccc3)CC2)cc1 (stereo unspecified)	VP16 counter 14µM (no result: CtBP-E1A blk)
COc1ccc(-c2cn[nH]c2-c2ccc(OCc3ccc(F)cc3)cc2O)cc1OC	VP16 counter 3.5µM, RORg inh 1.6µM
COc1cccc(C2NC(c3cccc(OC)c3O)C(C)C(=O)C2C)c1O (stereo unspecified)	VP16 counter 4.47µM, RORg inh 3.16µM
Cc1cccc(NC(=S)N=Nc2c(O)[nH]c3ccccc23)c1	VP16 counter 3.5µM, Six1-Eya2 blk inconclusive, RORg inh 1.4µM
CC(=O)C1C(c2ccc(Cl)cc2)c2c(noc2C)CC1(C)O (stereo unspecified)	none (no result: CtBP-E1A blk)
Cc1ccc(-c2nc3ccccn3c2C=O)cc1	none (no result: CtBP-E1A blk)
Cc1ccc(NC(=O)CNc2ccccc2N2CCCC2=O)cc1S(=O)(=O)N1CCCCC1	none (no result: VP16 counter, RORg inh, PKM2 activator)
COc1cccc(CC(=O)OCC(=O)Nc2c(C)nn(-c3ccccc3)c2C)c1	none (no result: VP16 counter, RORg inh, PKM2 activator)

Bioassay records: PubChem, National Center for Advancing Translational Sciences (NCATS)
